In the experiment the target is Glucose transporter (Leishmania mexicana) (UniProt O61059). As to the kind of experiment: ST_JUDE_LEISH: Cytotoxicity at 2uM final concentration against transgenic Leishmania Mexicana promastigotes LmGT2 that are glucose transport deficient and complemented with the L. Mexicana glucose transporter 2. Activity is measured by DNA content using SYBR green in vitro. In kind it is functional.
In the case of `CC1(C)N=C(N)N=C(N)N1c1cccc(Cl)c1`, the inhibition stood at 2.95%.

With `COc1c(C2CCN(CCCCNC(=O)c3ccc(-c4ccc(Cl)cc4)cn3)CC2)ccc2c1CCCC2`, the inhibition is -2.15%.

Regarding `CC(CNC(=O)[C@H]1CNCCN1C(=O)CCCc1ccccc1)c1ccccc1` (stereo not given in full), the inhibition is -0.23%.

As to `CC1(C)NC(N)=NC(=N)N1OCc1nc(N)nc(Nc2ccccc2)n1`, the inhibition turned out to be 5.9%.

Consider `C[C@H](NC(=O)c1c(CN2CCN(C(=O)C(C)(C)C)CC2)c(-c2cccs2)nc2ccccc12)C1CCCCC1`, for which the inhibition was 2.24%.

Consider `C=CCNC(CCCCC)c1ccc(OCCOc2ccc(C(CCCCC)NCC=C)cc2)cc1` (stereo not given), for which the inhibition came to 3.03%.

In the case of `Cc1cc(NC(=O)c2cccs2)ccc1OC1CCN(Cc2ccccc2)C1` (stereo not given), the inhibition worked out at 1.56%.

With `C=CCNC(=O)C(C)c1ccc2cc(OC)ccc2c1` (stereo not given), the inhibition was -0.06%.

On to `COc1ccc(CC2(c3ccc(F)cc3)N=C(N)N(CCCc3ccccc3)C2=O)cc1` (stereo not given), for which the inhibition was 4.39%.

As for `CCCN(CCC)S(=O)(=O)c1ccc(C(=O)N2CCC(C(=O)OCC)CC2)cc1`, the inhibition worked out at 5.48%.

On to `CC(C)=CCc1c(-c2ccc(O)cc2O)oc2c3c(cc(O)c2c1=O)OC(C)(C)C=C3`, for which the inhibition is 6.57%.

Regarding `O=[N+]([O-])c1ccc(Nc2nc(N/N=C/c3cc(Cl)cc(Cl)c3O)nc(Nc3ccccc3)n2)cc1`, the inhibition came out at 2.65%.

In the case of `O=C(Nc1ccc([N+](=O)[O-])cc1Br)c1cc2ccccc2nc1Cl`, the inhibition came to 7.12%.

For `CNC(=O)c1cnc(Nc2ccc(N3CCN(C)CC3)cc2)nc1Nc1cccc(OC)c1`, the inhibition came out at 5.02%.

As for `Cc1nc2sccn2c1C(=O)NCCc1ccccc1Cl`, the inhibition was 1.69%.

With `CCOC(=O)N1CCN(CCCCCNc2cc(C)nc(NC(=N)Nc3ccc(Cl)cc3)n2)CC1`, the inhibition stood at 6.08%.

Take `Cc1ccccc1C1CCN(c2ccc(C(=O)NC3CC3)cn2)CC1`: the inhibition was 0.57%.

On to `O=C(Cc1c[nH]cn1)Nc1cccc(-c2cccc(-c3nc4cc(C(F)(F)F)ccc4[nH]3)c2)c1`, for which the inhibition turned out to be 10.4%.

Take `CCOC(=O)c1ccc(N=C2SC(=Cc3cc(Br)ccc3O)C(=O)N2C)cc1`: the inhibition turned out to be 3.81%.

For the compound `CCCCN(CCCC)Cc1cc(Nc2ccnc3cc(Cl)ccc23)ccc1O`, the inhibition amounted to 4.18%.

Regarding `COc1ccc(C2C(C(=O)Nc3ccc4c(c3)OCO4)c3cc(OC)c(OC)cc3C(=O)N2C)cc1` (stereo not given), the inhibition came out at 0.53%.

`CCOc1ccc(-c2n[nH]c(C(F)(F)F)c2-c2ccccc2OC)c(O)c1`: the inhibition was found to be 1.29%.

Turning to `CC(C)c1ccc(-c2nc3cc(Cl)cnc3[nH]2)cc1`, the inhibition came out at 4.06%.

Take `CC(C)CCNc1nc(NCc2ccccc2)c2cc(O)ccc2n1`: the inhibition worked out at 1.03%.

On to `CC(C)(C)OC(=O)NCc1ccc(Nc2nnc(-c3ccc(OCC(=O)NC[C@@H]4CC[C@H]5C[C@@H]4C5(C)C)c([N+](=O)[O-])c3)o2)cc1`, for which the inhibition was found to be 0.68%.

`CC(=O)Nc1nc(C(=O)Nc2cccc(-c3ccc(-c4nc5ccccc5[nH]4)cc3)c2)cs1`: the inhibition came out at 10.3%.

In the case of `Cc1noc(C)c1-c1cccc(CNCc2ccc(-c3ccc(-c4nc5ccccc5[nH]4)s3)cc2)c1`, the inhibition is -0.04%.

In the case of `COc1cc2c(cc1OC)C(C(=O)c1ccccc1)=NCC2`, the inhibition amounted to 2.28%.

`Cc1ccc(NC(=O)Nc2ccc(Cl)cc2)cc1-c1ccc(C(=O)Nc2ccncc2)cc1`: the inhibition came to 0.65%.

In the case of `C=CCN1C(=O)C(=Cc2cc(Br)ccc2O)SC1=Nc1ccccc1`, the inhibition came out at 14.5%.

With `CN1CCN(C(C(=O)NCc2cc(Cl)cc(Cl)c2)c2ccc(NC(=O)Nc3ccccc3)cc2)CC1` (stereo not given), the inhibition was determined as 1.21%.

In the case of `O=C(Nc1ccc(N2CCN(C(=O)/C=C/c3ccccc3)CC2)c(Cl)c1)c1ccc([N+](=O)[O-])o1`, the inhibition stood at 13.7%.

Take `CC(C)Nc1cc(C(=O)N[C@@H](Cc2ccccc2)[C@H](O)CNC2CCOCC2)c(F)c(N2CCCCS2(=O)=O)c1`: the inhibition amounted to 4.99%.

Turning to `Oc1cc(-c2nc(C3(CNCc4ccc(Cl)cc4)CCCCC3)[nH]c2-c2ccncc2)ccc1Cl`, the inhibition was found to be 5.4%.

`O=C(Nc1ccc(-c2ccccc2)s1)N[C@H]1CCN(Cc2ccc(OCCCN3CCCCC3)cc2)C1`: the inhibition was 2.81%.

Consider `COc1ccc2nc(-c3cc(-c4ccc(NC(=O)C(C)C)cc4)cnc3N)[nH]c2c1`, for which the inhibition was found to be 12.9%.

With `COc1ccc(Nc2ncc3c(-c4cccc(NC(=O)CC(C)C)c4)c[nH]c3n2)cc1OC`, the inhibition was 6.64%.

Consider `CC1CCCC(Nc2noc(-c3sccc3Br)n2)C1` (stereo not given), for which the inhibition is -2.55%.

With `Fc1ccc(-c2cncc(Nc3ccncc3)n2)cc1`, the inhibition is 8.39%.

Turning to `Cc1cc(=O)c(C2CCC(c3ccc(Cl)cc3)CC2)c(C)[nH]1` (stereo not given), the inhibition was determined as 2.37%.

The values are drawn from ChEMBL document CHEMBL3433997, “St. Jude Leishmania screening dataset” (2016).
